# The whole screen tested about 330,000 compounds, of which about 3,800 (1.2%) were called active. Shown is part of a subset that was picked to be rich in actives. A number with no mark means an inactive call. Rule as the data show it: active = inhibition above about 15%; inconclusive = no clear call, values can overlap the other calls; inactive = below that.
# Target: NAD-dependent protein deacylase sirtuin-5, mitochondrial (Homo sapiens) (UniProt Q9NXA8)
# Assay: SIRT5 desuccinylase inhibitors, primary screen, biochemical, fluorescence imaging, single point, set 5 (AID 652115)
# Details: Purified SirT5, succinyl-peptide AMC, trypsin-coupled fluorescence; at 15 µM; hits give high values
# Sequence of NAD-dependent protein deacylase sirtuin-5, mitochondrial (Homo sapiens) (Q9NXA8 whole entry, looked up): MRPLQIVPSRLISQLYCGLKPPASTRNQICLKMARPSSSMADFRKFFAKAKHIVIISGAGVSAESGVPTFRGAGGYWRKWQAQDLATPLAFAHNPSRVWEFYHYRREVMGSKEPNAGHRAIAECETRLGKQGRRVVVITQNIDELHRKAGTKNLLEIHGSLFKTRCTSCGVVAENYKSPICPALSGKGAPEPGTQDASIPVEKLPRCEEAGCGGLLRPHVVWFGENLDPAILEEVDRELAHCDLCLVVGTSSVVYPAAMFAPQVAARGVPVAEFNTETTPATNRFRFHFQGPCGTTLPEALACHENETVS
row,Structure (SMILES),inhibition
1,O=C(Cc1ccccn1)N1CC(=O)N2[C@H](CO)[C@@H](c3ccc(C#CC4CCCC4)cc3)[C@H]2C1,1.82%
2,C[C@@H]1CCCCO[C@H](CN(C)Cc2ccc(C(F)(F)F)cc2)[C@@H](C)CN([C@@H](C)CO)C(=O)c2cc(NC(=O)c3ccncc3)ccc2O1,15.9% (active)
3,Cc1ccc2nc(CN(C)C(=O)[C@@H](Cc3ccccc3)NC(=O)[C@H]3O[C@@H](n4ccc(=O)[nH]c4=O)[C@H](O)[C@@H]3O)[nH]c2c1,0.009%
4,O=C(CN1CCOCC1)N[C@@H]1CC[C@@H](CCNC(=O)C2CCCCC2)O[C@@H]1CO,7.91%
5,CC(C)(C)OC(=O)N[C@H](C(=O)OC(C)(C)C)c1ccc(Br)cc1,0.762%
6,O=C(NNc1ncnc2c1cnn2-c1ccccc1)c1ccco1,16.9% (active)
7,Cn1nnnc1SCC(=O)Nc1sccc1C(N)=O,-1.15%
8,COc1ccccc1CN1CCNC(=O)C1CC(=O)N(C)CC1CCOCC1 (configuration not stated),-0.968%
9,N#C[C@H]1[C@@H](c2ccccc2C2=CCCCC2)[C@H](CO)N1C(=O)c1ccccn1,2.41%
10,CCNC(=O)C[C@H]1CC[C@@H]2[C@H](COC[C@H](O)CN2C(=O)Nc2c(C)noc2C)O1,-2.07%
11,CC(C)NC(=O)Nc1ccc2c(c1)C(=O)N([C@@H](C)CO)C[C@H](C)[C@H](CN(C)S(=O)(=O)c1ccc(Cl)cc1)OCCCC[C@H](C)O2,4.57%
12,CC=Cc1ccc2n(c1=O)C[C@@H]1[C@@H](CO)[C@H](C(=O)N3CCCCC3)[C@H]2N1C(=O)C1CCC1 (mixture of isomers),-13.5%
13,CCC(=O)N[C@H]1CC[C@H](CCn2cc(-c3cccc(OC)c3)nn2)O[C@H]1CO,-2.52%
14,O=C(C[C@H]1CC[C@H]2[C@@H](COC[C@@H](O)CN2Cc2ccccc2F)O1)NCc1ccccc1F,3.18%
15,O=C1/C(=C/c2ccc3c(c2)OCO3)CCC/C1=C\c1ccc2c(c1)OCO2,15.2% (active)
16,O=C(C[C@@H]1CC[C@@H](NS(=O)(=O)c2ccc(F)cc2)[C@H](CO)O1)NCc1ccc(Cl)c(Cl)c1,-7.51%
17,Cc1cc(=O)[nH]c(N/N=C/c2ccc3c(c2)OCCO3)n1,2.57%
18,OC[C@H]1[C@H](c2ccc(-c3cccnc3)cc2)[C@H]2CN(Cc3ccccn3)CCCCN21,15.6% (active)
19,C[C@H]1CN([C@@H](C)CO)C(=O)c2ccccc2-c2ccccc2CO[C@H]1CN(C)C(=O)Nc1ccc(-c2ccccc2)cc1,16.8% (active)
20,C[C@H]1CN([C@@H](C)CO)C(=O)c2cc(-c3cccnc3)cnc2O[C@@H]1CN(C)C(=O)C1CC1,-5.02%
21,C/C=C/c1ccc([C@H]2[C@@H](CO)N(C(=O)C3CC3)[C@@H]2CNC(=O)NC(C)C)cc1,-3.13%

row,Structure (SMILES),inhibition
1,Cc1ccc(S(=O)(=O)Nc2ccc3c(c2)CC(=O)N([C@@H](C)CO)C[C@H](C)[C@H](CN(C)Cc2ccc(C(=O)Nc4ccccc4N)cc2)O3)cc1,3.56%
2,CN1C(=O)c2cc(NC(=O)Cc3cccs3)ccc2OC[C@@H]2O[C@@H](CC(=O)N[C@@H]3CCN(Cc4ccccc4)C3)CC[C@H]21,-2.4%
3,C[C@@H](NC(=O)C[C@H]1C[C@@H]2c3cc(NC(=O)Nc4ccccc4F)ccc3O[C@@H]2[C@H](CO)O1)c1ccccc1,1.89%
4,Cc1ccc(C)c(NC(=O)c2ccc3nccnc3c2)c1,0.033%
5,C[C@@H]1CN([C@H](C)CO)C(=O)c2cc(C#CC3CCCC3)cnc2O[C@H]1CN(C)S(C)(=O)=O,-4.07%
6,C=C(C)COc1ccc(-c2ncncc2-c2ccc(OC)cc2)c(O)c1,24.8% (active)
7,CCOC(=O)c1c(NC(=O)C(C)Sc2c[nH]c3ccccc23)sc2c1CCC2 (configuration not stated),0.63%
8,CCCNC(=O)N1[C@H](CO)[C@@H](c2ccc(-c3ccc(C(=O)N(C)C)cc3)cc2)[C@@H]1C#N,5.61%
9,CCOC(=O)c1c(NC(=S)Nc2ccccc2C)sc2c1CCC2,22.8% (active)
10,C[C@@H]1CN([C@H](C)CO)C(=O)c2cc(NS(=O)(=O)c3cccs3)ccc2O[C@@H]1CN(C)Cc1ccc(C(F)(F)F)cc1,2.33%
11,COC(=O)c1ccc(CSc2nnc(N)s2)o1,16% (active)
12,CO[C@H]1CN(C)C(=O)c2cc(NS(C)(=O)=O)ccc2OC[C@@H](C)N(Cc2ccccc2)C[C@@H]1C,-4.85%
13,COc1ccc(S(=O)(=O)Nc2ccc3c(c2)C(=O)N([C@H](C)CO)C[C@@H](C)[C@H](CN(C)Cc2ccccc2)O3)cc1,5.6%
14,O=C(Nc1ccc(C(F)(F)F)cc1)N[C@@H]1CC[C@H](CC(=O)N2CCCCC2)O[C@H]1CO,-2.54%
15,C[C@H]1CCCCO[C@@H](CN(C)C(=O)c2ccccc2)[C@@H](C)CN([C@@H](C)CO)C(=O)c2cc(NS(=O)(=O)c3ccccc3)ccc2O1,0.494%
16,C[C@@H]1CCCCO[C@@H](CN(C)Cc2ccc(Cl)c(Cl)c2)[C@H](C)CN([C@@H](C)CO)C(=O)c2cc(NS(C)(=O)=O)ccc2O1,11.8%
17,C[C@@H]1CN([C@@H](C)CO)S(=O)(=O)c2ccc(/C=C/c3ccccc3)cc2O[C@@H]1CN(C)C(=O)Nc1cc(F)ccc1F,21.7% (active)
18,C[C@@H]1CCCCO[C@H](CN(C)S(=O)(=O)c2cn(C)cn2)[C@@H](C)CN([C@@H](C)CO)C(=O)c2cc(NC(=O)c3ccncc3)ccc2O1,0.794%
19,CO[C@H]1CN(C)C(=O)c2ccc(NC(=O)CC(F)(F)F)cc2OC[C@@H](C)N(C(=O)c2ccccc2F)C[C@@H]1C,4.25%
20,O=c1ccc2c(-c3ccccc3S(=O)(=O)O)c3ccc(O)c(O)c3oc-2c1O,15.8% (active)
21,COc1cccc(S(=O)(=O)N(C)C[C@@H]2Oc3cc(C#CCN(C)C)ccc3S(=O)(=O)N([C@@H](C)CO)C[C@@H]2C)c1,-0.424%

# Source: PubChem BioAssay AID652115 (Broad Institute, 2013)
